Source: PubChem BioAssay (National Center for Advancing Translational Sciences (NCATS))
An excerpt weighted towards active compounds, which were near 21% of everything screened.
SARS PLpro yeast – blocks SARS-CoV papain-like protease in a yeast assay; S. cerevisiae expressing SARS-CoV PLpro, growth rescue; Potency, µM (top dose mostly 32.9 µM), without a hit: at the highest dose activity, positive = growth rescue, actives largely listed as activators; 330,000 compounds, 0.19% hits; also: potency is read from the fitted curve at half-maximal effect; 0% is about no effect; nearly all actives have a fitted effect of over 55% in size
Shiga inhibitor – Shiga toxin inhibition; Vero cells, Shiga toxin protein synthesis inhibition reporter; inhibition, % at 38.7 µM; 290,000 compounds, 9.2% hits; in the data active = inhibition mostly above about 28%, no sharp cut-off; inactive = mostly below about 43%; also: 0% is about no effect
Pf growth 96h – P. falciparum growth inhibition at 96 hour, primary screen for plastid delayed-death inhibitors; P. falciparum luciferase reporter growth, 96 h; 320,000 compounds, 6.9% hits; Potency, µM (top dose mostly 28.7 µM), for the others: at the top dose activity change, negative = inhibition, usual class: inhibitors; active = well fitted inhibition curve with a large enough effect; inconclusive = small, poorly fitted or top-dose-only effect, or another doubt; inactive = no such curve, though single readings can be large or run the other way; also: potency is read from the fitted curve at half-maximal effect; % is scaled to controls: 0 for no effect and ±100 for the full control effect
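P. falciparum expressing integrated firefly luciferase, in erythrocytes at 2% hematocrit, 0.05% parasitemia, incubated with compounds 96 h at 37 C, 5% CO2. Growth inhibition read as loss of luminescence; two-generation exposure targets delayed-death apicoplast inhibitors.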
NS1 function inh – inhibitors of influenza NS1 protein function; Potency, µM (top dose mostly 46.1 µM), for inactives: at the top dose activity, positive = more growth; 270,000 compounds, 0.4% hits; AID 2326; also: potency is read from the fitted curve at half-maximal effect; actives are rising curves; nearly all actives have a fitted effect of over 50% in size
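Recovery from NS1-induced slow growth read by OD600 in budding yeast switched to galactose assay medium (pH 6.0, -URA) at 1:100 dilution. Compound 23 nl per well; the matching strain lacking NS1 serves as control.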
Pf growth 48h – inhibits P. falciparum growth in the first generation, 48 h; P. falciparum luciferase growth in erythrocytes, 48 h; 310,000 compounds, 5.9% hits; Potency, µM (series often up to 28.7 µM), without a hit: at the highest dose activity change, negative = inhibition, most hits filed as inhibitors; active = well fitted inhibition curve with a large enough effect; inconclusive = small, poorly fitted or top-dose-only effect, or another doubt; inactive = no such curve, though single readings can be large or run the other way; also: potency is read from the fitted curve at half-maximal effect; % is scaled to controls: 0 for no effect and ±100 for the full control effect
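Compounds are pin-transferred into medium, infected erythrocytes (2% hematocrit, 0.1% parasitemia final) are added, and plates sit one parasite generation at 37 C in 5% CO2. Detection reagent is then added and luminescence measured.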
Cycloheximide cs – affects cycloheximide protein synthesis inhibition readout, counter-screen; cell reporter, cycloheximide protein synthesis inhibition counterscreen; max response, %; 300,000 compounds, 12% hits; in the data active = max response mostly above about 13%, no sharp cut-off; inactive = mostly below about 14%; also: read at 38.3 µM for the half of the compounds with a filed dose; 0% is about no effect
The depositor's hits bear a star; u = inconclusive; x = not tested or not shown. Unless noted, calls follow the shape of the full dose curve.

SMILES | SARS PLpro yeast | Shiga inhibitor | Pf growth 96h | NS1 function inh | Pf growth 48h | Cycloheximide cs
Cc1ccc(S(=O)(=O)NCC(=O)OCC(=O)c2cccs2)cc1 | -1% | -14 | 13µM* | 3% | -2% | 4
Cc1cc(=O)oc2cc(NC(=O)CCOc3ccccc3)ccc12 | 2% | 32* | 28% | -4% | 50% | 19*
CC1=C/C(=N\NC(=S)NCc2ccccc2)CC1 | u | 56* | u | -2% | u | 26*
CN(C/C=C\c1ccccc1)Cc1cccc2ccccc12 | x | x | -18% | x | x | x
COC(=O)Cc1csc(Nc2ccccc2)n1 | -11% | 97* | u | -4% | 8% | 31*
O=C(CNc1ccc2ccccc2c1)N/N=C/c1ccc([N+](=O)[O-])o1 | -11% | 15 | 3.3µM* | 9% | 9.3µM* | 3
COc1ccc(-c2c(C)nn(-c3ccccc3)c2N)cc1 | -4% | 51 | 103% | -73% | x | 23*
Cc1cc(C)c2cc(CN(Cc3ccco3)C(=O)NCc3ccccc3)c(=O)[nH]c2c1 | 7% | -9 | 15µM* | u | 0% | 3
CCOC(=O)NC(NC(=S)Nc1ccc(OC)cc1)C(Cl)(Cl)Cl (stereo unspecified) | -14% | -14 | u | 2% | -18% | 1
N#CC[N+]1(Cc2ccccn2)CCCC1 | x | x | x | -5% | x | x
COc1ccc(C)cc1NC(=S)N1CCN(c2ccccn2)CC1 | -23% | 62* | 1µM* | 9% | 25% | 35*
CC(=O)n1cc(C(C[N+](=O)[O-])SCCN)c2ccccc21 (stereo unspecified) | -34% | -3 | 84% | -147% | 5% | 9
Nc1nc2c(C(=O)NCc3cccs3)nnn2c2cccc(Cl)c12 | x | x | x | 3% | x | x
CCOc1ccccc1NC(=O)c1ccc(OCC)c([N+](=O)[O-])c1 | 5% | -7 | 197% | -8% | 3% | 9
Cc1ccc(S(=O)(=O)NCCC(=O)NCCOc2ccccc2)cc1 | -4% | x | -7% | x | u | x
CC1(c2ccc3ccccc3c2)NC(=O)N(CC(=O)NCC(C)(C)N2CCOCC2)C1=O (stereo unspecified) | -10% | x | -2% | x | -24% | x
O=C(c1ccoc1)N1CCC2(CCCN(Cc3ccc(F)c(F)c3)C2)C1 (stereo unspecified) | 2% | -6 | 12µM* | 15% | u | 11
COc1ccc2c(c1)C(=O)C(=O)N2CCS(=O)(=O)c1ccccc1 | -4% | 6 | u | 1% | -10% | 2
COc1ccccc1CN1CC(C(=O)N(Cc2cnn(C)c2)C(C)C)CCC1=O (stereo unspecified) | -2% | 12 | 40% | -7% | 4% | 27
C/C(=N\Nc1ccccc1[N+](=O)[O-])c1ccccc1O | u | 90* | -14% | -6% | 165% | 41*
CCOc1ccc(S(=O)(=O)NCCC(=O)NCC(c2ccco2)N2CCCCC2)cc1 (stereo unspecified) | -7% | x | u | x | u | x
O=C(C1CCCN(CCCc2ccccc2)C1)N1CCCCCC1 (stereo unspecified) | 6% | 14 | 49% | 0% | -10% | -2
COc1ccccc1OCC(=O)Nc1ccncc1 | 0% | 22 | 0.52µM* | -4% | 53% | 10
O=C(CS(=O)Cc1ccco1)NCC=CCOc1cc(CN2CCCCC2)ccn1 (stereo unspecified) | x | x | -22% | x | -11% | x
COc1ccc(S(=O)(=O)N2CCN(C(=O)c3ccc([N+](=O)[O-])o3)CC2)cc1 | -2% | -2 | u | -12% | u | -1
SMILES | SARS PLpro yeast | Shiga inhibitor | Pf growth 96h | NS1 function inh | Pf growth 48h | Cycloheximide cs
Cc1ccc([N+](=O)[O-])c(OCCN2CCc3ccccc3C2)c1 | 0% | 30 | u | -22% | 25% | 16*
CC#CC#Cc1cccc(=O)o1 | -1% | 61* | 10µM* | -51% | 12µM* | 25*
COc1ccc(C(=O)C2CCCN(C(=O)C3=CCCC3)C2)cc1OC (stereo unspecified) | 1% | -4 | u | 2% | 9% | 6
O=C(Nc1ccc(Br)cn1)c1cccc(S(=O)(=O)N2CCCC2)c1 | 0% | x | x | x | x | x
COc1cccc(CC(NC(C)=O)C(=O)NC2CCN(C(=O)c3ccc(Cl)cc3)CC2)c1 (stereo unspecified) | 9% | -5 | 54% | 13% | 1% | -4
c1ccc2c(c1)oc1c(N3CCOCC3)ncnc12 | -2% | 3 | u | -9% | 45% | 9.8*
COc1ccc(/C=C/C(=O)c2cc(Cl)ccc2O)c(OC)c1 | -1% | 50* | u | -1% | u | 25*
COc1ccc2cc3cc(C(=O)N4CCN(c5ccccn5)CC4)oc3nc2c1 | -2% | -7 | u | -11% | -26% | 2
